# Source: the supplement of paper PMC10412459
# System: K562 SF3B1 K700E vs K562 SF3B1 WT
# Experiment: surviving fraction ratio K562 SF3B1 K700E / K562 SF3B1 WT (each relative to DMSO); higher = less selective killing of SF3B1 K700E cells
# Conditions: 5 days
# Outline: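 Isogenic K562 cells carrying an engineered SF3B1 hotspot allele and matched SF3B1 wild-type cells were screened against an in-house 80-compound library in 384-well plates. Plates were seeded at 250 cells per well, and compounds were added 24 h later at 0.5, 1, 5, 10, 50, 100, 500 and 1,000 nM, with continuous culture for 5 d. Viability was read by CellTiter-Glo. The value is the mutant-to-wild-type ratio of surviving fractions, each normalised to DMSO.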
Structure (SMILES),surviving fraction ratio K562 SF3B1 K700E / K562 SF3B1 WT (0.5nM),surviving fraction ratio K562 SF3B1 K700E / K562 SF3B1 WT (1nM),surviving fraction ratio K562 SF3B1 K700E / K562 SF3B1 WT (5nM),surviving fraction ratio K562 SF3B1 K700E / K562 SF3B1 WT (10nM),surviving fraction ratio K562 SF3B1 K700E / K562 SF3B1 WT (50nM),surviving fraction ratio K562 SF3B1 K700E / K562 SF3B1 WT (100nM),surviving fraction ratio K562 SF3B1 K700E / K562 SF3B1 WT (500nM),surviving fraction ratio K562 SF3B1 K700E / K562 SF3B1 WT (1000nM)
CO[C@H]1C[C@@H]2CC[C@@H](C)[C@@](O)(O2)C(=O)C(=O)N2CCCC[C@H]2C(=O)O[C@H]([C@H](C)C[C@@H]2CC[C@@H](OCCO)[C@H](OC)C2)CC(=O)[C@H](C)/C=C(\C)[C@@H](O)[C@@H](OC)C(=O)[C@H](C)C[C@H](C)/C=C/C=C/C=C/1C [everolimus],0.697,0.655,0.712,0.806,0.702,0.697,0.824,0.967
CN1CC[C@H](c2c(O)cc(O)c3c(=O)cc(-c4ccccc4Cl)oc23)[C@H](O)C1 [Flavopiridol],0.8,0.83,0.793,0.847,0.916,0.929,1.89,2.25
C=CC(=O)Nc1cc2c(Nc3ccc(F)c(Cl)c3)ncnc2cc1OCCCN1CCOCC1 [canertinib],0.814,0.878,0.921,0.888,0.721,0.79,0.72,0.639
COc1ccc(-c2cc3c(C)nc(N)nc3n([C@H]3CC[C@H](OCCO)CC3)c2=O)cn1,1.06,1.14,0.92,1,0.958,0.868,1.37,1.58
C[C@]12CC[C@H](O)CC1=CC[C@@H]1[C@@H]2CC[C@]2(C)C(c3cccnc3)=CC[C@@H]12,1.04,0.918,0.91,0.915,0.899,1.01,0.995,0.937
CCN(CC)CCCCNc1ncc2cc(-c3cc(OC)cc(OC)c3)c(NC(=O)NC(C)(C)C)nc2n1,1.15,1.03,0.942,0.926,0.901,1.09,0.957,0.89
CCn1c(C(=O)N(C2CC2)C2CC2)cc2c3c(ncn3C)c(Nc3cc(C)n(C)n3)nc21,0.923,0.951,1,0.938,0.82,0.801,0.844,0.893
COc1cc([C@@H]2c3cc4c(cc3[C@@H](O[C@@H]3O[C@@H]5CO[C@@H](C)O[C@H]5[C@H](O)[C@H]3O)[C@H]3COC(=O)[C@H]23)OCO4)cc(OC)c1O [etoposide],0.966,0.974,0.905,0.771,0.842,1.01,1.72,1.51
CNCc1ccc(-c2[nH]c3cc(F)cc4c3c2CCNC4=O)cc1,0.834,0.856,0.825,0.831,0.897,0.794,0.847,0.711
Cc1nc(Nc2n[nH]c3c2CN(C(=O)N[C@H](CN(C)C)c2ccccc2)C3(C)C)c2sccc2n1,0.912,0.858,1.09,1.34,1.76,1.69,1.98,1.69
CC[C@@H](C(=O)[C@@H](C)[C@@H](O)[C@H](C)[C@@H]1O[C@@H]([C@@H](CC)C(=O)O)CC[C@@H]1C)[C@H]1O[C@]2(C=C[C@@H](O)[C@]3(CC[C@@](C)([C@H]4CC[C@](O)(CC)[C@H](C)O4)O3)O2)[C@H](C)C[C@@H]1C [salinomycin],0.921,0.999,0.871,1.27,0.88,0.831,0.898,1.16
COc1cc2nccc(Oc3ccc(NC(=O)C4(C(=O)Nc5ccc(F)cc5)CC4)cc3)c2cc1OC [Cabozantinib],0.718,0.805,0.831,0.71,0.733,0.704,0.503,0.686
